# In the OligoGym collection:
# Target: GALNT9
# Assay: pooled miR-30 sensor sort-seq; sequence = guide strand
# Conditions: shRNA
# Further: reference of the scale not given here.
row,Sequence,sensor-assay potency score (higher = more potent)
1,TGATGTGTGACTTAGGTCTTGG,0.117
2,TTTCTGATCATCCACTTCTGCC,-1.06
3,TTTCTCACCTCTCCGTACGTGA,-0.461
4,TTTGTCGCTGTCCATGTCCTCC,-0.772
5,ATAGTAGTCAATGTCGTTGTTG,-0.487
6,TAGTAGTCAATGTCGTTGTTGT,0.0429
7,TTGTAGACCCTCATCTCCGGGT,-0.631
8,TTTGGACATCTCCACCTCCAGG,-1.41
9,TTGCTGTTTCTCACCTCTCCGT,-0.669

# Target: GALNTL4
# Assay: as above
# Conditions: shRNA
row,Sequence,sensor-assay potency score (higher = more potent)
1,ATATTCGGTCAGCTTCTCCTTC,-0.121
2,TTGACGTCCACCAGGCATCGGT,-0.813
3,TGGATCTGCTGACTGCTCGTGT,-0.605
4,AATAGTTTGATATCATACCATC,-1.73
5,TACTCTTCTATCTCAAAGTTGT,-0.112
6,TTCAGTTCCTCGTTACTGCTGT,0.73
7,TTGATATCATACCATCACCTAC,-1.18
8,TTGTCATCATCATCCACGGTGG,-0.503
9,TTCCTCCAGCTTCTTGTCGGGC,-1.36
10,TTTGTCTTCCTCCAGCTTCTTG,-1.15
11,TCGGTTGTCATCATCATCCACG,-0.664

# Target: GALT
# Assay: as above
# Conditions: shRNA
row,Sequence,sensor-assay potency score (higher = more potent)
1,TTTTCAAAGATCTGCACCCAAG,-1.61
2,TGAGCAAGCATTTCGTAGCCAA,-0.524
3,AAGCATTTCGTAGCCAACCATG,-1.22
4,TTGTCAAACAGGAAGGTGCTAT,-0.0645
5,TACTAACCAGTGCTCACTGGTT,-0.859
6,ATACTTGGTCAAGAGCTTCTTC,-0.165
7,TATCTGGCAGGAAACTGCTGGC,-0.854
8,AAGAGCTTCTTCATGATGGAGG,-0.296
9,TTGGTCAAGAGCTTCTTCATGA,-0.31
10,TATAGGCCTGCTGAGATCGCTC,-0.708
11,TTGCCCGGAAGGTTGCTGCTGC,-0.354
12,TGAATTTCCGGACAGTGGCAGA,-0.779
13,TTTGTTTTCAAAGATCTGCACC,-0.471
14,TAATTCAGCAAGACTGTTGAAA,0.0574
15,AAAGAGGTTGTCATACTTGGTC,-0.351
16,TAGCCAACCATGAATTTCCGGA,-0.189
17,TTCCTTCCTGAGTAGCTCCTGG,-0.401
18,AAGGGGACCAGTACTAACCAGT,-0.813
19,TTCCTGAGTAGCTCCTGGCGGC,-0.283
20,TTCACCTCTCCGTTGGCTCGGA,-0.467
